The values below come from PubChem BioAssay (NCI).

Compounds without any hit were thinned out: in the full panel of roughly 83,000, 20% have a hit.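 The endpoint reported here, percent growth, reads 100 for growth as untreated, 0 for no net growth and -100 for all cells dead.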 A number with no mark means an inactive call. Active and inactive are the calls of the source. How the source made its calls: active means growth percent below 10; inactive means the rest.

Among the test systems are DU-145 prostate; K-562 leukemia; MALME-3M melanoma; MDA-MB-231 breast; RXF 393 renal; SF-268 CNS; SF-295 CNS; SF-539 CNS; UACC-257 melanoma; M14 melanoma; HCT-15 colon; HT29 colon; SNB-75 CNS; SNB-19 CNS; U251 CNS; PC-3 prostate; SK-MEL-5 melanoma; UACC-62 melanoma; LOX IMVI melanoma; SK-MEL-28 melanoma.
Assay in all cases: NCI-60 one-dose screen, 48 h (100 = growth as untreated, 0 = no growth, -100 = all killed)
Holding throughout (conditions): 10 µM unless noted

For the compound `COc1cc2cc(Oc3ccc(NC(=O)c4cc(C(F)(F)F)cc(C(F)(F)F)c4)cc3)c(C)nc2cc1OCCN1CCOCC1`, the growth was 87.1% in the assay with DU-145 prostate; 26.5% in the assay on K-562 leukemia; 69.7% in the assay with MALME-3M melanoma; 75.7% in the assay with MDA-MB-231 breast; 1.66% (active) in the assay on RXF 393 renal; 72.6% with SF-268 CNS. Also, the growth with SF-295 CNS is 29.7%; in the assay on SF-539 CNS, 59.4%; in the assay with UACC-257 melanoma, 57.3%; in the assay with M14 melanoma it was 60.5%; in the assay on HCT-15 colon, 47.1%; in the assay on HT29 colon, 63.8%. The growth in the assay on SNB-75 CNS is 47.7%; in the assay on SNB-19 CNS, 87.6%; with U251 CNS, 55%; in the assay with PC-3 prostate, 41.7%; in the assay with SK-MEL-5 melanoma, 14.6%; in the assay on UACC-62 melanoma, 59.3%. The growth with LOX IMVI melanoma was 69.6%; with SK-MEL-28 melanoma, 70.8%.

As to `C#C[C@]1(O)CC[C@H]2[C@@H]3CC=C4c5sc(Nc6cccc(F)c6)nc5CC[C@]4(C)[C@H]3CC[C@@]21C`, the growth in the assay with DU-145 prostate is 31.3%; in the assay on K-562 leukemia it was 0.936% (active); in the assay on MALME-3M melanoma it was 38.3%; with MDA-MB-231 breast it was 30.6%; in the assay on RXF 393 renal, -50.8% (active); in the assay on SF-268 CNS it was 37.1%. Moreover, the growth in the assay with SF-295 CNS is -51.9% (active); with SF-539 CNS it was -10.8% (active); in the assay on UACC-257 melanoma it was 44%; with M14 melanoma, 11%; with HCT-15 colon, -28.6% (active); with HT29 colon, -23.3% (active). Moreover, the growth was 24.1% in the assay on SNB-75 CNS; 35.8% in the assay with SNB-19 CNS; 10% in the assay with U251 CNS; 19.2% with PC-3 prostate; 42.6% in the assay on SK-MEL-5 melanoma; 5.77% (active) with UACC-62 melanoma. The growth with SK-MEL-28 melanoma is 13.8%.

For `Clc1ccc2[nH]cc(-c3nn4cc(-c5ccncc5)nc4s3)c2c1`, the growth is 53.1% with DU-145 prostate; 49% in the assay on K-562 leukemia; 26.9% with MALME-3M melanoma; 50.8% with MDA-MB-231 breast; 79% in the assay on RXF 393 renal; 39.1% with SF-268 CNS. Moreover, the growth was 71% with SF-295 CNS; 25.8% in the assay with SF-539 CNS; 90.7% in the assay with UACC-257 melanoma; 67.7% with M14 melanoma; 57.6% in the assay with HCT-15 colon; 72.8% with HT29 colon. In addition, the growth is 72.4% in the assay on SNB-75 CNS; 24.4% with SNB-19 CNS; 52.5% in the assay with U251 CNS; 9.36% (active) in the assay with PC-3 prostate; 38.3% with SK-MEL-5 melanoma; 25.8% in the assay with UACC-62 melanoma. For the same compound, the growth in the assay with LOX IMVI melanoma was 49.9%; with SK-MEL-28 melanoma it was 53.8%.

On to `COc1ccccc1/C=C1\Oc2ccc(O)c(O)c2C1=O`, for which the growth in the assay with DU-145 prostate was 98.4%; with K-562 leukemia it was 95.6%; in the assay with MALME-3M melanoma, 102%; in the assay on MDA-MB-231 breast it was 94.9%; in the assay on RXF 393 renal, 90.2%; with SF-268 CNS it was 102%. Besides, the growth was 112% with SF-295 CNS; 91.8% in the assay with SF-539 CNS; 101% in the assay with UACC-257 melanoma; 95.4% with M14 melanoma; 77.5% in the assay on HCT-15 colon; 105% in the assay with HT29 colon. In addition, the growth was 82.6% in the assay on SNB-75 CNS; 86.4% with SNB-19 CNS; 86.8% in the assay on U251 CNS; 98.7% in the assay on PC-3 prostate; 99% with SK-MEL-5 melanoma; 92.1% with UACC-62 melanoma. Besides, the values for the growth with LOX IMVI melanoma and in the assay with SK-MEL-28 melanoma were 83.5% and 94%, respectively.

On to `C=C1CCc2nc(SCC(=O)O)ccc2N1`, for which the growth in the assay on DU-145 prostate is 110%; with K-562 leukemia, 98.5%; in the assay on MALME-3M melanoma it was 104%; in the assay on MDA-MB-231 breast, 105%; in the assay on RXF 393 renal, 94.1%; in the assay on SF-268 CNS, 103%. The growth in the assay on SF-295 CNS is 104%; with SF-539 CNS, 101%; with UACC-257 melanoma, 105%; with M14 melanoma, 94.8%; in the assay on HCT-15 colon, 99.1%; in the assay on HT29 colon, 109%. For the same compound, the growth is 85.1% in the assay with SNB-75 CNS; 92.7% in the assay with SNB-19 CNS; 112% in the assay with U251 CNS; 104% with PC-3 prostate; 101% with SK-MEL-5 melanoma; 93.2% in the assay on UACC-62 melanoma. Further, the growth in the assay with LOX IMVI melanoma is 96.9%; in the assay on SK-MEL-28 melanoma, 106%.

As to `O=C(COc1ccc(/C=C2\C(=O)Nc3cc(Cl)ccc32)cc1)Nc1ccc(Cl)cc1`, the growth in the assay with DU-145 prostate is 85.9%; in the assay on K-562 leukemia, 32.8%; in the assay on MALME-3M melanoma it was 98.7%; with MDA-MB-231 breast it was 82.8%; in the assay with RXF 393 renal, 76.4%; with SF-268 CNS, 72.6%. The growth with SF-295 CNS was 66%; in the assay with SF-539 CNS, 66.8%; in the assay with UACC-257 melanoma, 78.4%; in the assay on M14 melanoma, 22.1%; in the assay on HCT-15 colon it was 42.5%; with HT29 colon, 74.6%. In addition, the growth in the assay on SNB-75 CNS is 78.9%; in the assay on SNB-19 CNS it was 82.1%; with U251 CNS, 85.2%; in the assay on PC-3 prostate, 54.5%; in the assay on SK-MEL-5 melanoma, 72.8%; in the assay with UACC-62 melanoma it was 24.6%. For the same compound, the values for the growth in the assay on LOX IMVI melanoma and with SK-MEL-28 melanoma were 44.8% and 78.7%, respectively.

`COC(=O)c1ccc(NC2=C(Cl)C(=O)c3nc(C)ccc3C2=O)cc1`: the growth is 68.5% in the assay with DU-145 prostate; 7.53% (active) in the assay with K-562 leukemia; 74.7% with MALME-3M melanoma; 91.9% in the assay on MDA-MB-231 breast; 89.7% in the assay on RXF 393 renal; 72.9% in the assay with SF-268 CNS. Further, the growth is 61.3% in the assay with SF-295 CNS; 72.6% in the assay on SF-539 CNS; 78.1% with UACC-257 melanoma; 59.9% with M14 melanoma; 22.7% with HCT-15 colon; 90.5% in the assay on HT29 colon. In addition, the growth in the assay on SNB-75 CNS is 106%; with SNB-19 CNS, 61.9%; in the assay on U251 CNS it was 46.9%; in the assay on PC-3 prostate, 57.3%; with SK-MEL-5 melanoma it was 68.4%; in the assay on UACC-62 melanoma, 68.5%. In addition, the growth in the assay with LOX IMVI melanoma was 45.1%; in the assay on SK-MEL-28 melanoma, 75.4%.

For the compound `COc1ccc(/C=N/NC(=O)c2c(N)nn(C)c2Nc2ccccc2)cc1Oc1ccccc1`, the growth is 101% in the assay on DU-145 prostate; 88% with K-562 leukemia; 91.1% in the assay on MALME-3M melanoma; 94.9% in the assay on MDA-MB-231 breast; 87.1% in the assay on RXF 393 renal; 94% in the assay with SF-268 CNS. The growth in the assay with SF-295 CNS is 90.4%; in the assay on SF-539 CNS, 95.7%; in the assay with UACC-257 melanoma it was 96.9%; in the assay with M14 melanoma, 101%; with HCT-15 colon, 87.7%; in the assay with HT29 colon it was 110%. The growth is 88.2% in the assay on SNB-75 CNS; 88.4% in the assay with SNB-19 CNS; 93.6% in the assay on U251 CNS; 74.9% in the assay on PC-3 prostate; 93.8% with SK-MEL-5 melanoma; 83.8% in the assay with UACC-62 melanoma. Besides, the growth in the assay on SK-MEL-28 melanoma is 102%.
